The target of experiment [1] is Peroxisome proliferator-activated receptor gamma (Homo sapiens) (UniProt P37231). Nature of the experiment: NVS_NR_hPPARg: NovaScreen (NVS) Nuclear Receptor Binding Assay for human Peroxisome Proliferator-activated Receptor gamma (PPARg) (AID 2283370). An outline of the steps:
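Fluorescence polarization readout of ligand binding to extracted human PPARg, measured at 2 h. Duplicate single-point screen at 25 uM, then concentration-series retesting; activity defined as signal loss versus DMSO.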

The target is the same in experiment [2]. Nature of the experiment: OT_PPARg_PPARgSRC1_0480: Odyssey Thera (OT) 8-hour Protein-Complementation Assay for Peroxisome Proliferator-activated Receptor Gamma / SRC-1 Co-activator (AID 2283387).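 Also: nuclear to cytoplasmic split Venus YFP fluorescence ratio reporting PPARg SRC-1 interaction.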 An outline of the steps: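 Read-out: 488 nm N/C fluorescence ratio from complemented Venus YFP fragments, ≥350 cells per image, gain-of-signal fitted against DMSO baseline. Fusions of PPARg/SRC-1 with IFP1/IFP2 expressed transiently in HEK293T; compounds applied 8 h.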

For experiment [3], the target named is Androgen receptor (Homo sapiens) (UniProt P10275). The experiment can be described thus: ATG_AR_TRANS: Attagene TRANS-FACTORIAL HepG2 Assay for human Androgen Receptor (AR) (AID 2282973). The settings on record: HepG2 Attagene TRANS-FACTORIAL AR reporter transcription. An outline of the steps: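 Transcriptional activity of an exogenous AR–Gal4 fusion read as GAL4-UAS reporter transcript levels in transfected human HepG2 cells after 24 h dosing. Detection via RT-PCR, 6-FAM labelling, HpaI digest and capillary electrophoresis; increase over DMSO baseline.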

Experiment [4] deals with rat Peripheral-type Benzodiazepine Receptor (PBR), Tspo (gene 24230) (UniProt P16257). Nature of the experiment: NVS_MP_rPBR: NovaScreen (NVS) Membrane Protein Assay for rat Peripheral-type Benzodiazepine Receptor (PBR) (AID 2283335). The method, boiled down:
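Rat kidney membranes; radioligand binding with displacement, filter-based scintillation counting, 1 h incubation. Primary screen in duplicate at 25 uM, actives followed in concentration series; loss of binding vs DMSO.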

The nature of experiment [5]: CEETOX_H295R_11DCORT: CeeTox H295R High-throughput Steroidogenesis Assay for 11-Deoxycortisol (11DCORT) (AID 2283432; active = hit-call score of the fitted dose curve at least 0.9, where 1 is the maximum; inactive = score below 0.9;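 as to AC50: 11-deoxycortisol secreted into the medium measured by LC-MS/MS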). To be noted: actives raise or lower the signal. The method, boiled down:
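H295R cells; 10 uM forskolin prestim 48 h; compound in 0.1% DMSO 48 h; media extracted with MTBE; 11-deoxycortisol by LC-MS/MS, 7-point standard curve; gain/loss vs DMSO baseline; viability by MTT in same wells.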

Experiment [6] in a line: CEETOX_H295R_OHPREG: CeeTox H295R High-throughput Steroidogenesis Assay for OH-Pregnenolone (OHPREG) (AID 2283434; active = hit-call score of the fitted dose curve at least 0.9, where 1 is the maximum; inactive = score below 0.9). The settings on record: actives raise or lower the signal. The method, boiled down: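 Hormone levels in spent medium were measured by tandem mass spectrometry following liquid-liquid extraction. Cells (H295R) had been forskolin-stimulated (10 uM, 48 h) before a 48 h chemical exposure at 0.1% DMSO, with activity fitted in both directions against DMSO.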

The nature of experiment [7]: CEETOX_H295R_OHPROG: CeeTox H295R High-throughput Steroidogenesis Assay for OH-Progesterone (OHPROG) (AID 2283435; active = hit-call score of the fitted dose curve at least 0.9, where 1 is the maximum; inactive = score below 0.9;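 as to AC50: human adrenal H295R cells primed 48 h with 10 µM forskolin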). The settings on record: actives raise or lower the signal. The method, boiled down: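 H295R adrenal cells prestimulated 48 h with 10 uM forskolin, then exposed 48 h to chemical (0.1% DMSO final). 17alpha-hydroxyprogesterone in medium quantified by HPLC-MS/MS; bidirectional fit versus DMSO, with MTT viability measured in the same wells.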

The nature of experiment [8]: CEETOX_H295R_CORTIC: CeeTox H295R High-throughput Steroidogenesis Assay for Corticosterone (CORTIC) (AID 2283437; active = hit-call score of the fitted dose curve at least 0.9, where 1 is the maximum; inactive = score below 0.9;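 also: corticosterone secreted into medium quantified by mass spectrometry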;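 as to AC50: human H295R adrenal cells prestimulated with forskolin before chemical exposure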). To be noted: actives raise or lower the signal. The method, boiled down:
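Corticosterone secreted into medium is measured by reverse-phase HPLC with tandem MS following liquid-liquid extraction. Cells are forskolin-stimulated (10 uM, 48 h) before 48 h test exposure; activity fitted in both directions against DMSO.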

Experiment [9] in a line: CEETOX_H295R_CORTISOL: CeeTox H295R High-throughput Steroidogenesis Assay for Cortisol (AID 2283438; active = hit-call score of the fitted dose curve at least 0.9, where 1 is the maximum; inactive = score below 0.9;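 also: cortisol secreted into medium quantified by LC-MS/MS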). To be noted: actives raise or lower the signal. An outline of the steps:
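Forskolin-primed H295R cells (10 uM, 48 h) treated 48 h with test chemical in 0.1% DMSO. Cortisol in medium quantified by MTBE extraction and HPLC-MS/MS; bidirectional fit vs DMSO, MTT viability in same wells.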

Experiment [10] is described as follows: CEETOX_H295R_DOC: CeeTox H295R High-throughput Steroidogenesis Assay for DOC (AID 2283439; active = hit-call score of the fitted dose curve at least 0.9, where 1 is the maximum; inactive = score below 0.9). The settings on record: actives raise or lower the signal. An outline of the steps:
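H295R cells prestimulated 48 h with 10 uM forskolin, then exposed 48 h to test chemical (0.1% DMSO final). Medium 11-deoxycorticosterone measured by HPLC-MS/MS after MTBE extraction; bidirectional fit vs DMSO, viability checked by MTT in same wells.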

The nature of experiment [11]: CEETOX_H295R_PROG: CeeTox H295R High-throughput Steroidogenesis Assay for Progesterone (PROG) (AID 2283442; active = hit-call score of the fitted dose curve at least 0.9, where 1 is the maximum; inactive = score below 0.9;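 also: human H295R adrenal cells primed with 10 µM forskolin before dosing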). The settings on record: actives raise or lower the signal. The method, boiled down:
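Progesterone secreted by human H295R cells was measured by LC-MS/MS following 48 h chemical exposure at 0.1% DMSO, preceded by 48 h forskolin (10 uM) stimulation. Same-well MTT viability; cytotoxic concentrations diluted 10- or 100-fold and retested.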

The target in experiment [12] is Nucleoli Translocation, AR (gene 367) (UniProt P10275). Nature of the experiment: UPITT_HCI_U2OS_AR_TIF2_Nucleoli_Agonist: University of Pittsburgh U2OS Androgen Receptor-Transcriptional Intermediary Factor 2 (AR-TIF2) Agonism High Content Imaging Assay for Nucleoli Translocation (AID 2283998). The method, boiled down: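 Nucleolar translocation of AR-RFP, with TIF2-GFP coexpressed in human osteosarcoma U2OS, imaged by high-content fluorescence. Compounds tested singly at 20 uM final, confirmed in triplicate, then titrated 0.195–50 uM final; gain-of-signal relative to DMSO.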

In experiment [13] the target is Ratio of Nucleoli Translocation and Cytoplasm, AR (gene 367) (UniProt P10275). Nature of the experiment: UPITT_HCI_U2OS_AR_TIF2_Nucleoli_Cytoplasm_Ratio_Antagonist: University of Pittsburgh U2OS Androgen Receptor-Transcriptional Intermediary Factor 2 (AR-TIF2) Antagonism High Content Imaging Assay for Ratio of Nucleoli Translocation and Cytoplasm (AID 2283999).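 Also: antagonists lower the DHT-driven ratio of nucleolar to cytoplasmic red signal.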 An outline of the steps:
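U2OS cells co-expressing RFP-tagged human AR and GFP-tagged TIF2, antagonist mode with DHT as baseline. Nucleolar-to-cytoplasmic red fluorescence ratio imaged by high-content microscopy; final compound 20 uM (0.2% DMSO) primary, 0.195–50 uM (0.5% DMSO) concentration-response.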

For experiment [14] the target is unchanged. The experiment can be described thus: UPITT_HCI_U2OS_AR_TIF2_Nucleoli_Cytoplasm_Ratio_Agonist: University of Pittsburgh U2OS Androgen Receptor-Transcriptional Intermediary Factor 2 (AR-TIF2) Agonism High Content Imaging Assay for Ratio of Nucleoli Translocation and Cytoplasm (AID 2284000).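 Also: hits raise the red nucleolar to cytoplasm ratio above vehicle.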 The method, boiled down: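 Read-out first: nucleolar-to-cytoplasm ratio of red (AR-RFP) signal, quantified by high-content imaging in U2OS cells co-expressing TIF2-GFP. Activity is scored as signal increase over DMSO. Single-point screening used 20 uM final (0.2% DMSO).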

The target of experiment [15] is human Ephrin type-A Receptor 1 (EphA1), EPHA1 (gene 2041) (UniProt P21709). Nature of the experiment: NVS_ENZ_hEphA1: NovaScreen (NVS) Enzymatic Assay for human Ephrin type-A Receptor 1 (EphA1) (AID 2283158).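 Also: activity is signal loss versus DMSO meaning EphA1 kinase inhibition.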 The method, boiled down: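 Fluorescent substrate conversion, resolved by mobility-shift separation, measured 1 hour post-dosing using recombinant enzyme; signal loss relative to DMSO baseline. Single-concentration duplicates at 25 uM preceded singleton concentration series topping at 50 uM.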

The nature of experiment [16]: CCTE_Deisenroth_AIME_384WELL_CTox_Active: Cytotoxicity Assessment (CTOX) in CCTE's 384-well Estrogen Receptor Transactivation Assay with AIME metabolic competence (metabolism positive), Deisenroth Lab (AID 2284037).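 Also: chemicals first conditioned 2 h by alginate-bound induced rat liver S9 before cells; activity means signal loss indicating cell death.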 An outline of the steps:
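Cytotoxicity in VM7Luc4E2 breast cells, 24 hour, measured as protease-substrate fluorescence loss, after 2-hour metabolic conditioning with induced rat hepatic S9 in alginate microspheres. Concentrations 0.002 - 200 uM, 10 points, bidirectional fitting.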

Experiment [17] addresses Bile acid receptor (Homo sapiens) (UniProt Q96RI1). The experiment can be described thus: OT_FXR_FXRSRC1_0480: Odyssey Thera (OT) 8-hour HEK293T Protein-Complementation Assay for Farnesoid X receptor/SRC-1 Co-activator (AID 2283383). The method, boiled down: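 HEK293T protein-fragment complementation assay: FXR and SRC-1 coactivator are fused to reporter fragments, and their interaction restores a fluorescent reporter. Readout was taken 8 h after dosing, with gain of signal fit relative to DMSO.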

Experiment [18] concerns Sodium/Iodide Symporter (NIS), SLC5A5 (gene 6528). The experiment can be described thus: CPHEA_Stoker_NIS_Inhibition_RAIU: CPHEA's Radioactive Iodide Uptake (RAIU) Assay for Sodium/Iodide Symporter (NIS) Inhibition, Stoker and Laws Labs (AID 2283841). An outline of the steps: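 HEK293T cells stably expressing human NIS (hNIS-HEK293T-EPA) were exposed to test chemicals at 0.001–100uM (0.5% final DMSO) with 125I at a final 329pM in HBSS/10mM HEPES pH 7.4. After 2 hours at room temperature and ice-cold washes, intracellular 125I was counted as CPM and normalized to DMSO wells.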

Experiment [19] is described as follows: CPHEA_Stoker_NIS_Cytotoxicity: Cytotoxicity Assessment for CPHEA's Radioactive Iodide Uptake (RAIU) Assay for Sodium/Iodide Symporter (NIS) Inhibition, Stoker and Laws Labs (AID 2283897). The method, boiled down:
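hNIS-HEK293T-EPA human kidney cells were exposed for 2 hours at room temperature to test chemicals (0.001–100uM, 0.5% final DMSO) in HEPES-buffered HBSS, pH 7.4. Viability was read as ATP content by luciferase bioluminescence, loss of signal versus DMSO.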

Inconclusive results are not listed. Some structures have more than one record in an assay (separate samples or runs), and their calls can disagree. The source made the active and inactive calls. The calls were made as follows, unless noted: active = hit-call score of the fitted dose curve at least 0.9, where 1 is the maximum; inconclusive = response in the unintended direction; inactive = score below 0.9.

The values below come from PubChem BioAssay (EPA / NIEHS).

Nucleoli Translocation, AR (gene 367), sequence (P10275 whole entry, looked up): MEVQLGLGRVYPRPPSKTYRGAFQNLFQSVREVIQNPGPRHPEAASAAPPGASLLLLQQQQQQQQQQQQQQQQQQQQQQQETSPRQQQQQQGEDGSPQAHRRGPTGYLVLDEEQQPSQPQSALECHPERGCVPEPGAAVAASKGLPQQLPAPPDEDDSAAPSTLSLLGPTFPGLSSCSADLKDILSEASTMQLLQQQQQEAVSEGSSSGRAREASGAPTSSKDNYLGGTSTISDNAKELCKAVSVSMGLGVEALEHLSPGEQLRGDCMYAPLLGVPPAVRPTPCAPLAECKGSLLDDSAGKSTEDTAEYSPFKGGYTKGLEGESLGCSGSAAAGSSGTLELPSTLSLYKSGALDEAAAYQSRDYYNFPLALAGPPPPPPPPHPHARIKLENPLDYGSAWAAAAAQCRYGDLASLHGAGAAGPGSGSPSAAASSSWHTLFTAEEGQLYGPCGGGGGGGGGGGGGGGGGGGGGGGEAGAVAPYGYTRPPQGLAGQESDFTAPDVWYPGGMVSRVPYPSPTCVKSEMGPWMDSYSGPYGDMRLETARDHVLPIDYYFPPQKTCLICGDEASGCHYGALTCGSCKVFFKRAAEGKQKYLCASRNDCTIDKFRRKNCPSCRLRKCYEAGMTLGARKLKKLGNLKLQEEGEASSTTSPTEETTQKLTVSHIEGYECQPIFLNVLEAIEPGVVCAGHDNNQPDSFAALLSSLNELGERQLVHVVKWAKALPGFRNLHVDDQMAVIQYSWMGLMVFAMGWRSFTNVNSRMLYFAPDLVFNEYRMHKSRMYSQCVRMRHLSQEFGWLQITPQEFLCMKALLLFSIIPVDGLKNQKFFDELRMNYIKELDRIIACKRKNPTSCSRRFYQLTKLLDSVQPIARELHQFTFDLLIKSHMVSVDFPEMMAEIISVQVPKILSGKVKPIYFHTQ
Ratio of Nucleoli Translocation and Cytoplasm, AR (gene 367), sequence (P10275 whole entry, looked up): as above
Androgen receptor (Homo sapiens), sequence (P10275 whole entry, looked up, the tested form may be a part): as the sequence (P10275 whole entry, looked up) above
Peroxisome proliferator-activated receptor gamma (Homo sapiens), sequence (P37231 whole entry, looked up): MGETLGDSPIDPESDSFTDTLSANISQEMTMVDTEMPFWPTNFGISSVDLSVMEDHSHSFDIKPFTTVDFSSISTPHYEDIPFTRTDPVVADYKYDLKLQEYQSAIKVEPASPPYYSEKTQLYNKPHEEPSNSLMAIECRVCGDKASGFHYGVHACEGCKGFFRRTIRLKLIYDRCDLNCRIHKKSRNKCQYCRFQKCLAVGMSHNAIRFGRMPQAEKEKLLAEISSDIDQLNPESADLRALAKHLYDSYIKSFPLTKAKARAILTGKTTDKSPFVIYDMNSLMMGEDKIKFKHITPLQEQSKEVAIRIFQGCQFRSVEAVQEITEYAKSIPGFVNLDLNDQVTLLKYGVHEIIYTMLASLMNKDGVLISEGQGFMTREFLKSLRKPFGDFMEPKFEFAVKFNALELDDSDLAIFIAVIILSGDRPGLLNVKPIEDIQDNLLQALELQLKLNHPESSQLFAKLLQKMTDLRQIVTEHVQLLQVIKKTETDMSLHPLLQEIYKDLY
human Ephrin type-A Receptor 1 (EphA1), EPHA1 (gene 2041), sequence (P21709 whole entry, looked up): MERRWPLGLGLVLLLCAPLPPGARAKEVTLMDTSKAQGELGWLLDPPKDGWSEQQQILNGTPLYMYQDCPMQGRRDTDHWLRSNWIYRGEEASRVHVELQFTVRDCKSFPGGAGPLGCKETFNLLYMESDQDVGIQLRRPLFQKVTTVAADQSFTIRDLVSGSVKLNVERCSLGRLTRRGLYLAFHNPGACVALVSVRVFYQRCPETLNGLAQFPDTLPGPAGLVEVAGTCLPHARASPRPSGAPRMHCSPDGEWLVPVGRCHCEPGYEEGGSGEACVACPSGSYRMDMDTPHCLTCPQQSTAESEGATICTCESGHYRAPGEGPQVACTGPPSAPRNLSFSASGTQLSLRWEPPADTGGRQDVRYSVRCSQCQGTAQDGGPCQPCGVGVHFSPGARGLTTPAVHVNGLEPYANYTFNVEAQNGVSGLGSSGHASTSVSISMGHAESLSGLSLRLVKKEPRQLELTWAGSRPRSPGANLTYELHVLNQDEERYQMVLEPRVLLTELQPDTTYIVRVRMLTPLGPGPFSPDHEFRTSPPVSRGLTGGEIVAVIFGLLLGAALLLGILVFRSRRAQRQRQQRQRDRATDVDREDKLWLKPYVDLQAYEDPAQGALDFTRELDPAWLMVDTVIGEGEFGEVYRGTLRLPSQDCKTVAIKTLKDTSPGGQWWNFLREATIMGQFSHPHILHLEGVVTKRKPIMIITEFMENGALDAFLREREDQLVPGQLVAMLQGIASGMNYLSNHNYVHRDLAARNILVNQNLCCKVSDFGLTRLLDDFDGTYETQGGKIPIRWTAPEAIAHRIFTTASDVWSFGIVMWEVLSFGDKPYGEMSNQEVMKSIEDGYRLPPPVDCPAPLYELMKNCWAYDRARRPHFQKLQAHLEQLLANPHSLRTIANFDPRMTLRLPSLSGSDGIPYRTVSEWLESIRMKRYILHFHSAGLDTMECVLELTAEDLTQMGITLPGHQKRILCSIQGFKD
rat Peripheral-type Benzodiazepine Receptor (PBR), Tspo (gene 24230), sequence (P16257 whole entry, looked up): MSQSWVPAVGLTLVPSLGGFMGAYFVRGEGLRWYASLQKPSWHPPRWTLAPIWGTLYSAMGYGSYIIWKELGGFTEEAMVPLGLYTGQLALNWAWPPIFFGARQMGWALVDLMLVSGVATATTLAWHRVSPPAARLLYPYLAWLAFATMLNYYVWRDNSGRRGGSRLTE
Bile acid receptor (Homo sapiens), sequence (Q96RI1 whole entry, looked up, the tested form may be a part): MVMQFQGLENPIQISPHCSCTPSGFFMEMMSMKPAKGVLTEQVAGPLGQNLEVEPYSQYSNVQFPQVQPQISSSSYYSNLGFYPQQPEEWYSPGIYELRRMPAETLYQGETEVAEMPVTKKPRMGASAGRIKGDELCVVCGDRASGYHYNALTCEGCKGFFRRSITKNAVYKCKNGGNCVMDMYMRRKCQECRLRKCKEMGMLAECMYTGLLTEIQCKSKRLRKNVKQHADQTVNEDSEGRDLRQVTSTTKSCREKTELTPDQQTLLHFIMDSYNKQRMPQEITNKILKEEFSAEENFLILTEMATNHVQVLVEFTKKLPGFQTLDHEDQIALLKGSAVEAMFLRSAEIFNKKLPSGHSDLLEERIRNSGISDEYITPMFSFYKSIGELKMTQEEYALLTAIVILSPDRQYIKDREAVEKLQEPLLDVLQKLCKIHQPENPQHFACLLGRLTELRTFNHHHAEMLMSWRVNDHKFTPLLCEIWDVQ

For the molecule `CC(=O)C=Cc1ccccc1`, the molecule was called inactive in experiment [1] and in [2].

In the case of `Nc1c(Cl)c(Cl)c(Cl)c(Cl)c1Cl`, in [3], the result was inactive.

With `Oc1ccc(Cl)cc1`, in experiment [2], the outcome was inactive.

For `CNC(=O)Oc1cc(C)c(SC)c(C)c1`, the result in [3], in experiment [6], in experiment [7], in experiment [9], in experiment [10] and in experiment [12] was inactive. Moreover, the outcome in [13] and in [14] was inactive. For the same molecule, the AC50 in [4] was 11.7 µM (active); in experiment [5] it was 39.5 µM (active); in experiment [8], 21.2 µM (active); in experiment [11], 65.1 µM (active); in [12] it was 50 µM (active); in [14] it was 71.1 µM (active).

In the case of `CC1(C)[C@H](C(=O)O[C@H](C#N)c2cccc(Oc3ccccc3)c2)[C@@H]1C=C(Br)Br`, the molecule was classed as inactive in experiment [3]. The AC50 in experiment [4] is 15 µM (active).

For `O=[N+]([O-])c1ccc(Cl)cc1`, the result in experiment [15] and in experiment [16] was inactive.

As to `c1ccc(P(c2ccccc2)c2ccccc2)cc1`, the AC50 in experiment [1] is 14.9 µM (active).

`Oc1cc(Cl)ccc1Cl`: the outcome in experiment [5], in [6], in experiment [8], in [9] and in experiment [10] was inactive. The AC50 in experiment [7] is 25.8 µM (active); in experiment [11], 30.6 µM (active).

For `O=C(NCNC(=O)NC1C(=O)NC(=O)N1CO)NC1C(=O)NC(=O)N1CO` (stereo not drawn), the molecule was classed as inactive in experiment [17], in [12] and in [14]. For the same molecule, the AC50 in experiment [13] is 50 µM (active).

For the molecule `CC(C)C(=O)Cl`, the outcome in experiment [3] was inactive.

As for `CCC[N+](=O)[O-]`, the AC50 in [15] was 25 µM (active).

On to `CCOC(=O)NC(=S)Nc1ccccc1NC(=S)NC(=O)OCC`, for which the result in experiment [2] was inactive.

`CN(C)N`: the outcome in [3], in [12], in experiment [13] and in experiment [14] was inactive.

As for `O=C(CCl)c1ccccc1`, the result in experiment [18] and in [19] was inactive.
